FBW7 activator = activators of human E3 ligase FBW7; Q969H0; AlphaScreen FBW7–phospho-cyclin E peptide binding, activator screen; normalized activity (activation), % at 26.1 µM; 650,000 compounds, 0.13% hits; in the data active means normalized activity above about 1.9%;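 further: purified mutant Fbw7 with reduced substrate affinity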
GPR151 activ = human GPR151 activation; Q8TDV0; PathHunter beta-arrestin GPR151 cells, luminescence; activation, % at 11.2 µM; 650,000 compounds, 1% hits; in the data active means activation above about 4.9%
Target sequence (Q8TDV0 whole entry, looked up): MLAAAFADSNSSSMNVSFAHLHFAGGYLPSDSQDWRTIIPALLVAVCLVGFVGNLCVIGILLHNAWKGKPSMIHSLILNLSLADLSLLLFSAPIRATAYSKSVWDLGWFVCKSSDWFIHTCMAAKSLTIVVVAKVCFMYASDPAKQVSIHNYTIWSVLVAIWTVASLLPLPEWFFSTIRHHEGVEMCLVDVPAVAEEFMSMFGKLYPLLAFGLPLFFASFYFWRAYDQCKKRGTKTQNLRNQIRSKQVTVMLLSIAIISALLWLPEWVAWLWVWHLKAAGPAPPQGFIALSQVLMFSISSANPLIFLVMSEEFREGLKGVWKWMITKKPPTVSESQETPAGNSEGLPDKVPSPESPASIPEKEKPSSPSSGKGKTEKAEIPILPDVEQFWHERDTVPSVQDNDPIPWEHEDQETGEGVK
TEAD-YAP block = TEAD-YAP interaction inhibition; 640,000 compounds, 1.4% hits; inhibition, % at 9.12 µM; AID 1259422; HEK-TIYL cells, TEAD-Gal4/YAP UAS-luciferase luminescence; in the data active means inhibition above about 32%
MITF inh = inhibitors of human MITF; AlphaScreen MITF homodimerization, bead proximity signal; inhibition, % at 2.6 µM; 650,000 compounds, 0.91% hits; O75030; in the data active means inhibition above about 50%
GPR151 confirm = confirmation of human GPR151 activators. 6,700 tested, under 10 active. activation, % at 11.2 µM. shares compounds with GPR151 activ. GPR151 PathHunter beta-arrestin cells, luminescence, 90 min; % of EA-reagent control over plate median;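 active means mean percent activation across replicates above the confirmation screen cutoff of 4.91%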
GPR119 ag = counter-screen for GPR151 activators: effect on human GPR119 | shares compounds with GPR151 activ | GPR119 PathHunter beta-arrestin cells, luminescence, 90 min; 0 = compound-well median, 100 = enzyme-acceptor control | activation, % at 11.2 µM | 6,700 compounds, 0.3% hits | AID 1508611;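 active means mean percent activation in the counterscreen above 29.09%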;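 further: counterscreen on off-target GPR119 to flag nonselective hits from the GPR151 activator screen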
Hits are given with their value; – = inactive; · = no result shown; ! = a repeat was not active. Compounds with a hit are over-represented: about 3.5% of the library has one in this group of screens.

SMILES	FBW7 activator	GPR151 activ	TEAD-YAP block	MITF inh	GPR151 confirm	GPR119 ag
Cc1cc(NC(=O)c2cccs2)cc(C)c1OCC(=O)N1CCOCC1	–	5.2	–	–	–	–
COCCCNC(=O)CCCc1ccc(OC)c(C)c1	–	13	–	–	–	–
Cc1ccc2oc(-c3ccccc3)cc(=NCCCC(=O)O)c2c1	–	–	–	–	·	·
CC(=O)Nc1sc2c(c1C(N)=O)CCN(C(C)=O)C2	–	–	–	–	·	·
COc1ccc(-c2ccc(NCC(F)(F)F)nc2)cn1	–	–	–	–	·	·
Cc1ccnc2nc(C(=O)OCC(=O)NCCc3ccc(Cl)cc3)nn12	–	–	–	–	·	·
COc1ccccc1C(=O)NC(=S)Nc1ccc(Br)c(C)n1	–	5.2	–	–	–	–
Cc1cccc(-c2nc(CCNC(=O)Cc3ccccc3)cs2)c1	–	5.8	–	–	–	–
O=c1c2cnn(-c3ccccc3)c2ncn1C/C=C/c1ccccc1	–	8.3	–	–	–	–
COc1cccc(NC(=S)NCc2cccnc2)c1	–	6.1!	–	–	–	–
Cn1c(=O)c2ncn(CC(=O)Nc3ccc(C(=O)O)cc3)c2n(C)c1=O	–	5.2	–	–	–	–
COc1ccccc1CNC(=O)CCc1c(C)nc2c(c(C)nn2C(C)(C)C)c1C	–	–	–	–	·	·
O=C(NCc1ccccc1)C(=O)Nc1ccc2nc3n(c(=O)c2c1)CCCCC3	–	–	–	–	·	·
Cn1cc(CNC2CCc3c(sc4ncn(Cc5cccc(F)c5)c(=O)c34)C2)cn1 (stereo not given)	–	–	–	–	·	·
CCC(C)CN1CCc2nnc(CNC(=O)c3ccccn3)n2CC1 (stereo not given)	–	–	–	–	·	·
NNc1nc(N2CCOCC2)nc(N(c2ccccc2)c2ccccc2)n1	–	9.0	–	–	–	–
CCc1cccc(NC(=O)CCS(=O)(=O)c2ccc3c(c2)CC(C)N3C(=O)C2CC2)c1 (stereo not given)	–	6.2	–	–	–	–
COc1cc(Nc2nc(NCCO)c3ncn(-c4ccsc4)c3n2)cc(OC)c1OC	–	5.6	36.8	–	–	–
COc1cc(/C=N/NC(=O)Cn2nnc(-c3ccccc3)n2)cc2sc(=O)oc12	–	8.0	–	–	–	–
COC(c1ccc2c(c1)CN(C(=O)c1nc3ncccn3n1)CCO2)C1CCCCC1 (stereo not given)	–	9.5	–	–	–	–
NC(=O)C1CCN(C(c2ccccc2)c2nnnn2CCc2ccccc2)CC1 (stereo not given)	–	–	–	–	·	·
Cc1ccc(C(=O)NCc2ccc(Cl)cc2)o1	–	7.7	–	–	–	–
O=C1NC(N2CCOCC2)=N/C1=C/c1ccc2c(c1)OCO2	–	9.4	–	–	–	–
COc1cccc(-c2nnc3n2N=C(c2ccc(Br)cc2)CS3)c1	–	–	–	–	·	·
CC(C)NC(=O)C(=O)N/N=C/c1ccc(OCc2ccc(Cl)cc2)cc1	–	–	–	–	·	·
SMILES	FBW7 activator	GPR151 activ	TEAD-YAP block	MITF inh	GPR151 confirm	GPR119 ag
CC(=O)c1ccc2[nH]c3c(c2c1)CCCC3=O	–	–	–	–	·	·
O=C1CSC(=Nc2cccc(O)c2)N1	–	–	–	–	·	·
CCN1CCN(CCCCOc2cccc3ccccc23)CC1	–	–	–	–	·	·
Cc1ccc(Cl)c(OCCN2CCNCC2)c1	–	–	–	–	·	·
CCOc1ccccc1OCCOCCOc1ccccc1OC	–	–	–	–	·	·
CC(=O)N/N=C/c1c(C)[nH]n(-c2ccccc2)c1=O	–	–	–	–	·	·
C/C(=N/O)c1ccc(NC2=C(N3CCCC3)C(=O)c3ccccc3C2=O)cc1	–	5.9	–	–	–	–
CCOc1ccc(CN2CCNC(=O)C2CC(=O)NCC2(c3ccccc3)CCCC2)cc1 (stereo not given)	–	8.0	–	–	–	–
CCCC(=O)Nc1ccccc1NC(=O)Cc1ccc(OC)cc1	–	5.4	–	–	–	–
Cc1ccc2nc(-c3ccccc3)c(-c3ccccc3)nc2c1	–	–	–	–	·	·
CCOc1ccc(-n2cc(-c3ccccc3)c3c(NCc4cccc(Cl)c4)ncnc32)cc1	–	–	–	–	·	·
c1ccc(CCNc2nccn3c(-c4ccoc4)cnc23)nc1	–	–	–	–	·	·
CC(C)(C)c1ccc(OCCCC(=O)Nc2sc3c(c2C(N)=O)CCCC3)cc1	–	6.5	–	–	–	–
Cc1c(Cl)cccc1Nc1ccccc1C(=O)O	–	7.5!	–	–	–	–
CCOCCCNC(=O)CCCOc1ccc(Cl)cc1Cl	–	–	–	–	·	·
COc1ccc(OC)c(NC(=O)CN(C)S(=O)(=O)c2ccc(Br)cc2)c1	–	–	–	–	·	·
CN(CC(=O)Nc1ccccc1F)S(=O)(=O)c1cccc2cnccc12	–	5.4	37.1	–	–	–
CC(C(=O)O/N=C(\N)c1ccncc1)c1ccc([N+](=O)[O-])cc1 (stereo not given)	–	21	–	–	–	–
CCN(CC)CCCn1c(-c2ccc(Cl)cc2)cn2c3ccccc3nc12	–	–	–	–	·	·
COc1cc(C(=O)Nc2c3c(nn2-c2ccc(C)cc2)CS(=O)C3)cc(OC)c1OC (stereo not given)	–	–	–	–	·	·
COc1ccc(NC(=O)CSc2nc(-c3cccc(C)c3)ns2)cc1	–	–	–	–	·	·
O=C(O)CCn1c(=O)oc2cc(S(=O)(=O)O)ccc21	–	7.5	–	–	–	–
CC(C)n1cnc2c(NCc3ccccc3)nc(-c3ccc(C(=O)N4CCN(C)CC4)cc3)nc21	–	–	–	–	·	·

Source: PubChem
